One experiment addresses Albumin (Bos taurus) (UniProt P02769). Nature of the experiment: bovine serum albumin binders on microarray, profiling panel, artefact control for SMM control protein annotation, biochemical, small-molecule microarray, Alexa647 label, 635/667 nm fluorescence (AID 1118).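 Note: score merges 667 nm emission intensity and signal-to-noise per printed compound spot.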 As to conditions: BSA-A647 binding, fluorescence 635 nm, higher = more signal.
Experiment [1] can be described thus: small-molecule microarray binders of probe aXIP, primary screen, biochemical, NeuroSMM set, 635/667 nm fluorescence (AID 1119).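 Note: probe is the protein aXip251-270 applied at 1 µg/mL to compound-printed slides; binding of probe to printed compounds measured as 667 nm fluorescence plus signal to noise.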 As to conditions: higher = more signal, called active from +8 up or from −8 down.
A short description of experiment [2]: small-molecule binders of probe aNOTCH3, primary screen, biochemical, small-molecule microarray, 635/667 nm fluorescence (AID 1120).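 Note: probe is a biotin-tagged antibody raised against NOTCH3 rather than NOTCH3 protein; score merges spot fluorescence near 667 nm with spot signal to noise.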 As to conditions: higher = more signal.
Experiment [3] can be described thus: small-molecule binders of probe aNOTCH2, primary screen, biochemical, small-molecule microarray, 635/667 nm fluorescence (AID 1121).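 Note: score merges feature fluorescence read at 667 nm with its signal to noise.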 As to conditions: higher = more signal.
The target in experiment [4] is Carbonic anhydrase 2 (Homo sapiens) (UniProt P00918). Nature of the experiment: CAII small-molecule binders, profiling panel, biochemical, small-molecule microarray, Alexa647-labelled CAII (AID 1122). As to conditions: CAII-A647 binding fluorescence, higher = more signal.
Experiment [5] in a line: COS7 lysate on small-molecule microarray, probe aHis, 635 nm (AID 1123).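 Note: z-score combines 667nm fluorescence intensity with signal-to-noise per printed compound spot.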 The note with it: COS7 cell lysate, fluorescence, higher = more signal.
Experiment [6] can be described thus: compound binding in COS7 lysate, probe aLAP1, primary screen, cell lysate, small-molecule microarray (AID 1124).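 Note: lysate comes from COS7 cells expressing LAP1 and is applied at 0.3 µg/mL; score merges spot fluorescence near 667 nm with signal-to-noise over triplicate slides.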 As to conditions: probe aLAP1, fluorescence, higher = more signal.
Another experiment relates to Sam68 (KHDRBS1). The experiment is described as follows: Sam68 small-molecule binders, primary screen, biochemical, small-molecule microarray, 635 nm fluorescence (AID 1125).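 Note: score merges 667 nm channel intensity with signal to noise over triplicate slides.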 As to conditions: small-molecule microarray binding, higher = more signal.
Experiment [7] deals with Chordin-like protein 2 (CHRDL2). Nature of the experiment: CHRDL2 small-molecule binders, primary screen, biochemical, small-molecule microarray, 635 nm fluorescence (AID 1126).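 Note: printed compound slides probed with Chrdl2 protein at 4 µg/mL for 1 h at 4 C; score merges 667 nm emission intensity with signal to noise over three replicate slides.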 The note with it: small-molecule microarray binding, fluorescence 635 nm; higher = more signal.
Experiment [8] deals with Concanavalin-A (Canavalia ensiformis) (UniProt P02866). Nature of the experiment: ConA small-molecule binders, primary screen, artefact control for SMM control protein annotation, biochemical, small-molecule microarray, Alexa647 label, 635 nm (AID 1127).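 Note: z combines 667 nm emission intensity with signal-to-noise across three replicate slides.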 The note with it: ConA-A647 binding fluorescence, higher = more signal.
A short description of experiment [9]: anti-His antibody binders, primary screen, artefact control for SMM control protein annotation, biochemical, small-molecule microarray, 635 nm fluorescence (AID 1128).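 Note: score merges feature fluorescence with signal-to-noise for each printed compound spot.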 As to conditions: anti-His Alexa647 antibody binding, higher = more signal.
In experiment [10] the test system is Human papillomavirus type 1a E7 protein (residues 1-88). Nature of the experiment: HPV1a E7 small-molecule binders, primary screen, biochemical, small-molecule microarray, residues 1-88, 635 nm (AID 1129). The note with it: small-molecule microarray binding, fluorescence 635 nm; higher = more signal.
The target of experiment [11] is Focal adhesion kinase 1 (Homo sapiens) (UniProt Q05397). Nature of the experiment: small-molecule microarray binders of FAK, primary screen, biochemical, 635/667 nm fluorescence, BSA, DTT (AID 1130).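 Note: composite of spot emission at 667 nm and signal to noise over triplicate slides.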 As to conditions: PTK2 binding, 635 nm fluorescence, higher = more signal.
Experiment [12] relates to Fibrinogen (Alexa647-labelled). The experiment is described as follows: fibrinogen binders on compound microarrays, profiling panel, artefact control for SMM control-protein annotation, biochemical, small-molecule microarray, 635/667 nm fluorescence (AID 1131).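 Note: z-score merges 667 nm fluorescence with per-spot signal-to-noise over triplicate slides.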 The note with it: fibrinogen-A647 binding fluorescence, higher = more signal.
Experiment [13] addresses Follistatin (Homo sapiens) (UniProt P19883). The experiment is described as follows: follistatin binders on small-molecule microarrays, primary screen, biochemical, small-molecule microarray, 635/667 nm fluorescence (AID 1132). The note with it: FST binding, 635 nm fluorescence, higher = more signal.
For experiment [14], the target named is Fibroblast growth factor 2 (Homo sapiens) (UniProt P09038). Nature of the experiment: FGF2 binders on small-molecule microarrays, primary screen, biochemical, small-molecule microarray, 635/667 nm fluorescence (AID 1133). The note with it: small-molecule microarray binding, FGF2, fluorescence 635/667; higher = more signal.
A short description of experiment [15]: mitochondrial membrane potential change in A549 cells, profiling panel, cell-based, JC-1 fluorescence, basal, 24 h, 100 nL (AID 1138).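 Note: A549 lung adenocarcinoma cells under basal conditions with no added stimulus; test concentration not given here.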 The note with it: higher = more signal.
A further experiment concerns Lefty1. Nature of the experiment: Lefty1 binders on small-molecule microarrays, primary screen, biochemical, small-molecule microarray, 635/667 nm fluorescence (AID 1139). As to conditions: small-molecule microarray binding, fluorescence 635/667; higher = more signal.
Experiment [16] has as its system wheat germ agglutinin (Triticum aestivum), Alexa647-labelled. Nature of the experiment: wheat germ agglutinin binders on compound microarrays, profiling panel, artefact control for SMM control-protein annotation, biochemical, small-molecule microarray, 635/667 nm fluorescence (AID 1140).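 Note: score merges 667 nm feature emission with signal to noise over triplicate slides.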 As to conditions: WGA-A647 binding, 635 nm fluorescence, higher = more signal.

The target of experiment [17] is Luciferin 4-monooxygenase (Photinus pyralis) (UniProt P08659). The experiment is described as follows: firefly luciferase enzyme inhibitors, primary screen, biochemical, luminescence, purified enzyme, 2006 set (AID 1141).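 Note: cell-free assay with purified firefly luciferase at 100 ng per well in PBS; test concentration not given here.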 As to conditions: SteadyGlo luminescence, 30 min, higher = more signal, called active from +8 up or from −8 down.

Six compounds from PubChem BioAssay can be followed below.

Structures are written as SMILES. Active and inactive are the calls of the source.

Focal adhesion kinase 1 (Homo sapiens), sequence (Q05397 whole entry, looked up): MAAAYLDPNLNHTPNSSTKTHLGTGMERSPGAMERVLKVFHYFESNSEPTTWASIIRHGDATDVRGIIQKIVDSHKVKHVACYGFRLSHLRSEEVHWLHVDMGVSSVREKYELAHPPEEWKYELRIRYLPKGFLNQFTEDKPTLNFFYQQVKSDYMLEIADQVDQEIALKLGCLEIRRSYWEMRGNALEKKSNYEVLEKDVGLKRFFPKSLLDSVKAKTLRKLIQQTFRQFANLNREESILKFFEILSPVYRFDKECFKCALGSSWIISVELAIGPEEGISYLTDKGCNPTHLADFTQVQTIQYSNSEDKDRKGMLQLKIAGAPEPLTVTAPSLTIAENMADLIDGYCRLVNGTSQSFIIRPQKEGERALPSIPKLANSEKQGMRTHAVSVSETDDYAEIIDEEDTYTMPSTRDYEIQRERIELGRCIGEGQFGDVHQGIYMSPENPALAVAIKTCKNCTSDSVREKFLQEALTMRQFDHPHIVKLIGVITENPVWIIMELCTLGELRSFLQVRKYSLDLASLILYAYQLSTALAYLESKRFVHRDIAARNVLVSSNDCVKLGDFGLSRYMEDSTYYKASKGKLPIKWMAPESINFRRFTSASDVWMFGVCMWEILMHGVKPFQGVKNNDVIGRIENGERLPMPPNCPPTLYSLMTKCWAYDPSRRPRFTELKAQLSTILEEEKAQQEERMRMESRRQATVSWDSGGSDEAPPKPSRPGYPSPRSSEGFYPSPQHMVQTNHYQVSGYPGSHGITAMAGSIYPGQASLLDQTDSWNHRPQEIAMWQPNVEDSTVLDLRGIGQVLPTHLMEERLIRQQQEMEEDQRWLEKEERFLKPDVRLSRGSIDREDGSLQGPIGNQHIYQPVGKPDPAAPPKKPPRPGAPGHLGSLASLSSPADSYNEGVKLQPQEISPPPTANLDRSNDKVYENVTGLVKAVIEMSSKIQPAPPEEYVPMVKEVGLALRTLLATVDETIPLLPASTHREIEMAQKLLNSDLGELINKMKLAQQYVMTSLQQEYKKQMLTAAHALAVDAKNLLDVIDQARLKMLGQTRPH
Albumin (Bos taurus), sequence (P02769 whole entry, looked up): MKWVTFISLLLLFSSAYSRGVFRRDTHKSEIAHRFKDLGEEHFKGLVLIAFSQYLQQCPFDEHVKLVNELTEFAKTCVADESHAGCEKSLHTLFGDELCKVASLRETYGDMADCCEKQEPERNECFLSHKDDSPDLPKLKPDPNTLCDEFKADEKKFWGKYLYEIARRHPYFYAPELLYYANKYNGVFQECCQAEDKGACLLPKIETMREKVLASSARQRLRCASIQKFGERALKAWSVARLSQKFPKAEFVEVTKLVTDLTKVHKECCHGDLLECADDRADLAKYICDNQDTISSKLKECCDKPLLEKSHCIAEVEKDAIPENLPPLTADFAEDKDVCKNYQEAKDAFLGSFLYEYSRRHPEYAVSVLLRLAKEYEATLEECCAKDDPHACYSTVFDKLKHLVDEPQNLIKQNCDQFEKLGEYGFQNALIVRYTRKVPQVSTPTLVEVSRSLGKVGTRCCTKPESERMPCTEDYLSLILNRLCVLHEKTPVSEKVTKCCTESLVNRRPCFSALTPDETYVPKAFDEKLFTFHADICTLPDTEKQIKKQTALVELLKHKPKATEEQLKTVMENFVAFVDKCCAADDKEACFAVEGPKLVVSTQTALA
Luciferin 4-monooxygenase (Photinus pyralis), sequence (P08659 whole entry, looked up): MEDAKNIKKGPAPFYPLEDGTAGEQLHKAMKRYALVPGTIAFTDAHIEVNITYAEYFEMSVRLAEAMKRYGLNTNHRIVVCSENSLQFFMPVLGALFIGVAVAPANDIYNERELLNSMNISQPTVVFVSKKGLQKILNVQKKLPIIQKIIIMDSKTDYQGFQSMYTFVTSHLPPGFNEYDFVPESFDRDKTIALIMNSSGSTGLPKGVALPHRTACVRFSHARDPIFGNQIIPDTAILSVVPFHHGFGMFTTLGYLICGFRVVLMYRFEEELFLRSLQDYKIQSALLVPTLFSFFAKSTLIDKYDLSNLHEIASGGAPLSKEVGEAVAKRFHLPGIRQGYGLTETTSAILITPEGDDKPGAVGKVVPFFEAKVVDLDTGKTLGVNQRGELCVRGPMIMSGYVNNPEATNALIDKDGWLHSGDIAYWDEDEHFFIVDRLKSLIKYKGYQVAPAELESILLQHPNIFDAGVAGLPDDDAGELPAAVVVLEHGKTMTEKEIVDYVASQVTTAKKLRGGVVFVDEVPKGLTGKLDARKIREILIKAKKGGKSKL
Follistatin (Homo sapiens), sequence (P19883 whole entry, looked up): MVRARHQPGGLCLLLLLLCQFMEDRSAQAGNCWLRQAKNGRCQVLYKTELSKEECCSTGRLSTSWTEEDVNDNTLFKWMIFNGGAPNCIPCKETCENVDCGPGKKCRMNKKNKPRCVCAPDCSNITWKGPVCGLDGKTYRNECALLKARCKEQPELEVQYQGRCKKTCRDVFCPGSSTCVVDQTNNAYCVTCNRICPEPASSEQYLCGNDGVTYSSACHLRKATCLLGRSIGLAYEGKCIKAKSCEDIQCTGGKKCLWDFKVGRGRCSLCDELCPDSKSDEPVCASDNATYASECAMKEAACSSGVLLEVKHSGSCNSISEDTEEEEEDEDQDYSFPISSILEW
Concanavalin-A (Canavalia ensiformis), sequence (P02866 whole entry, looked up): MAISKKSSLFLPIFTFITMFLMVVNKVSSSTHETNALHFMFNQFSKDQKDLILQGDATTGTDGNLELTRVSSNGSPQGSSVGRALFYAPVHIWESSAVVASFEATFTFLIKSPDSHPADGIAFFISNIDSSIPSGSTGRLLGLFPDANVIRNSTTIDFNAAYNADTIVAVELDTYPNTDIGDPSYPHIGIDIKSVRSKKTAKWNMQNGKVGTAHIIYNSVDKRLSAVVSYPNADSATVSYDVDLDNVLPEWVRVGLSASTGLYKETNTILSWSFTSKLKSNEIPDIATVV
Fibroblast growth factor 2 (Homo sapiens), sequence (P09038 whole entry, looked up): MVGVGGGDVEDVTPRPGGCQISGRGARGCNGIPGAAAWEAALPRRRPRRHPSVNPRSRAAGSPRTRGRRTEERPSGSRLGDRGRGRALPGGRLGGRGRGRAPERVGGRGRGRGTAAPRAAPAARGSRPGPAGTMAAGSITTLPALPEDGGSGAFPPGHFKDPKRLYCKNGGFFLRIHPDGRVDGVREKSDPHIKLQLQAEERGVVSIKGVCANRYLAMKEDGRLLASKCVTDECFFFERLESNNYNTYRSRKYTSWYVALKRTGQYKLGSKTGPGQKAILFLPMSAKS

Turning to `CC1(C)C2C=C(C(O)C3C=CC4C(=O)NC(=O)C4N3Nc3ccc(Cl)cc3Cl)C[C@@H]1C2` (stereo not given in full), the composite z-score in the experiment with Albumin (Bos taurus) was 0.818; in experiment [2], 0.323; in [3], 0.155; in experiment [4] it was 0.423; in experiment [5] it was 1.24; in [6], 0.906. Further, the composite z-score in the experiment with Sam68 (KHDRBS1) was 0.337; in [7], 0.061; in experiment [8] it was 0.899; in experiment [9] it was 1.26; in experiment [10] it was 0.87; in [11], -0.167. Moreover, the composite z-score in [12] is 0.606; in experiment [13], 1.02; in [14], -0.169; in the experiment on Lefty1, 0.317; in [16], 0.698. Also, the composite Z-score in experiment [1] was 0.392 (inactive). Further, the z-score in experiment [15] is -1.44; in experiment [17], 0.155 (inactive).
Consider `O=C(NC1CC1)[C@@H]1c2ccccc2C(=O)N(Cc2ccccc2Cl)[C@H]1c1ccc(CO)cc1`, for which the composite z-score was -0.243 in the experiment with Albumin (Bos taurus); 0.0765 in [2]; -0.0411 in experiment [3]; 0.633 in experiment [4]; 2.33 in experiment [5]; 0.108 in [6]. For the same compound, the composite z-score with Sam68 (KHDRBS1) was determined as 1.33; in experiment [7], 0.516; in experiment [8], 1.02; in experiment [9] it was 3.06; in [10], 0.981; in experiment [11], 1.06. In addition, the composite z-score was determined as 0.57 in experiment [12]; 1.33 in [13]; 1.32 in experiment [14]; 0.233 in the experiment with Lefty1; 0.447 in experiment [16]. In addition, the composite Z-score in [1] was 0.0965 (inactive). Moreover, the figures for the z-score in [15] and in [17] were 3.13 and -1.44 (inactive), respectively.
Take `COCCOC(=O)N1C(=O)[C@@]2(c3cc(C#CCCO)ccc31)[C@H](C(=O)N1CCCCCCC1)[C@H]1C(=O)O[C@H](c3ccccc3)[C@H](c3ccccc3)N1[C@@H]2c1ccc(OCCO)cc1`: the composite z-score in the experiment with Albumin (Bos taurus) was determined as 0.796; in experiment [2] it was 1.33; in experiment [3], 0.833; in experiment [4], 0.549; in experiment [5], 2.75; in [6], 0.906. Moreover, the composite z-score with Sam68 (KHDRBS1) turned out to be 1.3; in experiment [7], 1.26; in experiment [8] it was 1.16; in experiment [9], 1.19; in experiment [10] it was 1.2; in experiment [11], 0.959. Also, the composite z-score is 0.769 in [12]; 1.4 in [13]; 1.51 in experiment [14]; 1.6 with Lefty1; 1.35 in experiment [16]. In addition, the composite Z-score in experiment [1] is 1.91 (inactive). For the same compound, the z-score in experiment [15] is -0.821; in [17], 0.242 (inactive).
For `COCCCNC(=O)[C@]1(CCC(=O)OC(C)(C)C)N=C(c2ccc(OCCCO)cc2)O[C@@H]1c1ccccc1CN=[N+]=[N-]`, the composite z-score with Albumin (Bos taurus) was 0.839; in [2], 0.395; in experiment [3], -0.0411; in [4], 0.78; in [5], 2.03; in [6], 1.8. Further, the composite z-score amounted to 1.3 in the experiment with Sam68 (KHDRBS1); 0.0091 in [7]; 1.12 in experiment [8]; 1.3 in experiment [9]; 1.26 in experiment [10]; 0.383 in experiment [11]. Moreover, the composite z-score in [12] was 0.197; in experiment [13], 1.28; in [14], 1.09; in the experiment on Lefty1, 0.19; in experiment [16], 1.13. In addition, the composite Z-score in experiment [1] is 0.0707 (inactive). The z-score is -0.627 in [15] and -1.11 (inactive) in experiment [17].
With `C=CCNC(=O)[C@H]1[C@@H]2C(=O)O[C@@H](c3ccccc3)[C@@H](c3ccccc3)N2[C@@H](c2ccccc2OCCO)[C@]12C(=O)Nc1ccc(C#CCCO)cc12`, the composite z-score in the experiment with Albumin (Bos taurus) is -0.066; in [2], -0.214; in experiment [3], -0.137; in [4] it was 0.423; in experiment [5], 1.06; in experiment [6], 0.0894. In addition, the composite z-score is -0.0891 in the experiment with Sam68 (KHDRBS1); -0.0022 in experiment [7]; 0.801 in experiment [8]; 1.12 in [9]; -0.231 in [10]; 0.191 in experiment [11]. The composite z-score in [12] is -0.205; in [13] it was 0.0804; in [14] it was 2.05; in the experiment on Lefty1, -0.376; in experiment [16], -0.0387. Further, the composite Z-score in experiment [1] is 0.313 (inactive). The z-score in experiment [15] was 0.582; in experiment [17], -0.412 (inactive).
Consider `COc1ccc(-c2cc3c(c(-c4ccc(Oc5ccccc5)cc4)n2)[Si](C(C)C)(C(C)C)OC3)cn1`, for which the composite z-score was -0.344 with Albumin (Bos taurus); -0.0311 in [2]; -0.132 in [3]; -0.163 in [4]; 0.0687 in experiment [5]; -0.232 in experiment [6]. For the same compound, the composite z-score in the experiment on Sam68 (KHDRBS1) is -0.0667; in experiment [7], -0.0581; in experiment [8] it was 0.478; in experiment [9] it was 0.0674; in [10], -0.221; in experiment [11] it was 0.158. The composite z-score was -0.424 in experiment [12]; 0.525 in experiment [13]; -0.224 in [14]; 0.278 in the experiment on Lefty1; -0.12 in experiment [16]. Further, the composite Z-score in experiment [1] was -0.108 (inactive). Further, the z-score in experiment [15] was -0.0734; in [17], 0.223 (inactive).
